# Reference: the supplement of paper PMC6555819
# Columns and labels:
# Assay in all cases: PBM binding z-score (relative to random genomic background probes); higher = stronger binding; sequences stand for … in GC…GCGATTGACAGCGTAGAATGAAGG
# [1] = test system: PPARg:RXRa DBDmut IVT, anti-RXR (DBD mutation: RXRa K156A/R161A, NR concentration 270 nM, RXRa partner concentration 90 nM)
# Method in brief: (§1)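 Regression normalization was applied to scanned fluorescence from custom Agilent 4×180K protein-binding microarrays. Before scanning, arrays were incubated 1 h with ligand-free nuclear receptor dimers, and binding was detected with antibodies against each partner (one per run). Binding z-scores use the random background probes as reference.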
# [2] = test system: PPARg:RXRa IVT, anti-PPARg (NR concentration 270 nM, RXRa partner concentration 90 nM)
# Method in brief: as §1
# [3] = test system: PPARg DBDmut:RXRa IVT, anti-PPARg (DBD mutation: PPARg1 K132A/R137A, NR concentration 270 nM, RXRa partner concentration 90 nM)
# Method in brief: as §1
# [4] = test system: PPARg DBDmut IVT, anti-PPARg (DBD mutation: PPARg1 K132A/R137A, NR concentration 270 nM)
# Method in brief: as §1
# [5] = test system: PPARg homodimer (NR concentration 180 nM)
# Method in brief: as §1
# [6] = test system: PXR:RXRa (NR concentration 270 nM, RXRa partner concentration 90 nM)
# Method in brief: as §1
# [7] = test system: PXR homodimer (NR concentration 270 nM)
# Method in brief: as §1
# [8] = test system: RARa:RXR (NR concentration 270 nM, RXRa partner concentration 90 nM)
# Method in brief: as §1
# [9] = test system: RARa homodimer (NR concentration 270 nM)
# Method in brief: as §1
# [10] = test system: RARb:RXRa (NR concentration 270 nM, RXRa partner concentration 90 nM)
# Method in brief: as §1
# [11] = test system: RARb homodimer (NR concentration 270 nM)
# Method in brief: as §1
# [12] = test system: RARg:RXRa (NR concentration 270 nM, RXRa partner concentration 90 nM)
# Method in brief: as §1
# [13] = test system: RARg homodimer (NR concentration 270 nM)
# Method in brief: as §1
# [14] = test system: RXRa DBDmut IVT, anti-RXR (DBD mutation: RXRa K156A/R161A, NR concentration 90 nM)
# Method in brief: as §1
# [15] = test system: RXRa homodimer (NR concentration 180 nM)
# Method in brief: as §1
# [16] = test system: THRa:RXRa (NR concentration 90 nM, RXRa partner concentration 90 nM)
# Method in brief: as §1
# [17] = test system: THRa homodimer (NR concentration 90 nM)
# Method in brief: as §1
# [18] = test system: VDR homodimer (NR concentration 270 nM)
# Method in brief: as §1
Sequence,PBM binding z-score [1],PBM binding z-score [2],PBM binding z-score [3],PBM binding z-score [4],PBM binding z-score [5],PBM binding z-score [6],PBM binding z-score [7],PBM binding z-score [8],PBM binding z-score [9],PBM binding z-score [10],PBM binding z-score [11],PBM binding z-score [12],PBM binding z-score [13],PBM binding z-score [14],PBM binding z-score [15],PBM binding z-score [16],PBM binding z-score [17],PBM binding z-score [18]
ATCGAAAGGTCGACGAGGTCAGTATACACCGTTT,1.29,2.59,1.42,0.928,2.73,5.77,9.23,5.2,1.54,4.56,4.63,5.73,5.72,2.48,5.75,4.67,2.54,4.57
ACTAGCAGGCCAAGGGTCGCTCAAGATTAGTCCG,0.554,1.95,-0.249,-1.1,0.333,0.247,-0.683,0.951,-0.617,1.35,0.923,1.12,0.872,-0.27,1.13,0.795,-0.633,-0.246
CGTCCAAGGTCAGAGAGTTCAGTGAATGCCGAGT,2.97,2.07,-0.209,-1.29,2.85,6.75,14.2,4.08,1.32,4.78,4.39,5.25,6.4,3.78,4.59,3.62,2,7.94
CGTCAAAGTTCAAGGTAACCTAACAGAAAGCAGC,0.978,2.67,0.466,0.361,2.09,4.03,2.12,3.26,1.18,5.37,4.17,5.43,6.2,4.3,4.71,3.19,1.38,2.84
CCTAGCAGGCCAGTCTGGGTCACTCAAGGCTTGA,1.92,2.62,-1.53,-2.16,-0.0647,0.811,-0.718,1.45,-1.53,1.42,2.01,1.09,1.2,-0.216,1.05,3.14,0.462,-0.0969
ATGCCAAGGTGATCGTGAGGTCGTTGATACTAAC,0.413,1.05,0.0542,-0.951,0.442,2.75,1.03,2.28,-0.38,1.32,1.42,2.12,0.718,0.41,1.52,3.54,2.25,2.53
TCATATAGGGAAACAGGTGAAAGTCCGTAAGTTA,3.73,2.71,0.703,0.846,1.02,0.713,0.608,0.541,1.28,0.516,0.562,0.344,0.215,1.66,0.796,0.537,0.314,-0.0866
